Measurements published in the supplement of paper PMC11628255, “Interference of metal ions on the bioluminescent signal of firefly, Renilla, and NanoLuc luciferases in high-throughput screening assays” (Frontiers in Chemistry, 2024).
± gives the standard deviation of the averaged measurements.

Tested on: NanoLuc luciferase (NLuc)
Experiment: residual bioluminescent signal relative to negative control without GSH; higher = less interference (more residual luciferase signal)
Details: screening conditions buffer
Method: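 Selected metal salts at 3-4 concentrations tested on purified FLuc, NLuc or RLuc in screening buffer with 0, 0.2 or 2 mM glutathione added; 10 min enzyme pre-incubation at RT, luminescence 10 min after substrate. Signal normalised to negative control without GSH (% N_VALUE); triplicate wells.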

[1] = metal salt concentration 1 mM, glutathione 0 mM
[2] = metal salt concentration 1 mM, glutathione 0.2 mM
[3] = metal salt concentration 1 mM, glutathione 2 mM
[4] = metal salt concentration 0.001 mM, glutathione 0 mM
[5] = metal salt concentration 0.001 mM, glutathione 0.2 mM
[6] = metal salt concentration 0.001 mM, glutathione 2 mM

**Q.** For `O=[N+]([O-])[O-].O=[N+]([O-])[O-].[Cu+2]` [copper(II) nitrate], which residual bioluminescent signal (metal salt concentration 0.0005 mM, glutathione 0 mM) is on record?
**A.** The residual bioluminescent signal was 104 ± 4.1%.

**Q.** What about the residual bioluminescent signal (metal salt concentration 0.0005 mM, glutathione 0.2 mM) of the same compound?
**A.** Its residual bioluminescent signal is 106 ± 5.4%.

**Q.** And the residual bioluminescent signal (metal salt concentration 0.0005 mM, glutathione 2 mM)?
**A.** The residual bioluminescent signal was 89.3 ± 3.6%.

**Q.** And the residual bioluminescent signal (metal salt concentration 0.017 mM, glutathione 0 mM)?
**A.** Its residual bioluminescent signal is 101 ± 7.7%.

**Q.** And the residual bioluminescent signal (metal salt concentration 0.017 mM, glutathione 0.2 mM)?
**A.** Its residual bioluminescent signal is 104 ± 6.7%.

**Q.** And the residual bioluminescent signal (metal salt concentration 0.017 mM, glutathione 2 mM)?
**A.** The residual bioluminescent signal was 92.9 ± 4.8%.

**Q.** What about the residual bioluminescent signal (metal salt concentration 0.02 mM, glutathione 0 mM) of the same compound?
**A.** The residual bioluminescent signal was 86.4 ± 3.7%.

**Q.** And the residual bioluminescent signal (metal salt concentration 0.02 mM, glutathione 0.2 mM)?
**A.** Its residual bioluminescent signal is 98 ± 2.7%.

**Q.** And the residual bioluminescent signal (metal salt concentration 0.02 mM, glutathione 2 mM)?
**A.** The residual bioluminescent signal was 84.1 ± 2.6%.

**Q.** And the residual bioluminescent signal [1]?
**A.** Its residual bioluminescent signal is 0.661 ± 0.17%.

**Q.** And the residual bioluminescent signal [2]?
**A.** The residual bioluminescent signal was 1.03 ± 0.57%.

**Q.** And the residual bioluminescent signal [3]?
**A.** The residual bioluminescent signal was 68.9 ± 7.9%.

**Q.** Which residual bioluminescent signal [4] does the source give for `O=[N+]([O-])[O-].O=[N+]([O-])[O-].[Zn+2]` [zinc nitrate] here?
**A.** Its residual bioluminescent signal is 98.9 ± 6.3%.

**Q.** And the residual bioluminescent signal [5]?
**A.** The residual bioluminescent signal was 103 ± 6.2%.

**Q.** And the residual bioluminescent signal [6]?
**A.** Its residual bioluminescent signal is 89.6 ± 2.3%.

**Q.** And the residual bioluminescent signal (metal salt concentration 0.174 mM, glutathione 0 mM)?
**A.** The residual bioluminescent signal was 50.9 ± 6%.

**Q.** And the residual bioluminescent signal (metal salt concentration 0.174 mM, glutathione 0.2 mM)?
**A.** Its residual bioluminescent signal is 72.7 ± 2.8%.

**Q.** And the residual bioluminescent signal (metal salt concentration 0.174 mM, glutathione 2 mM)?
**A.** The residual bioluminescent signal was 77.5 ± 7.3%.

**Q.** And the residual bioluminescent signal [1]?
**A.** Its residual bioluminescent signal is 34.2 ± 8.5%.

**Q.** What about the residual bioluminescent signal [2] of the same compound?
**A.** The residual bioluminescent signal was 42.1 ± 1.7%.

**Q.** What about the residual bioluminescent signal [3] of the same compound?
**A.** The residual bioluminescent signal was 63.9 ± 1.7%.

**Q.** And the residual bioluminescent signal (metal salt concentration 5 mM, glutathione 0 mM)?
**A.** Its residual bioluminescent signal is 5.95 ± 1.4%.

**Q.** What about the residual bioluminescent signal (metal salt concentration 5 mM, glutathione 0.2 mM) of the same compound?
**A.** The residual bioluminescent signal was 7.9 ± 2.7%.

**Q.** What about the residual bioluminescent signal (metal salt concentration 5 mM, glutathione 2 mM) of the same compound?
**A.** Its residual bioluminescent signal is 12.4 ± 2.1%.

**Q.** For `O=[N+]([O-])[O-].[Ag+]` [silver nitrate], which residual bioluminescent signal [4] is on record?
**A.** The residual bioluminescent signal was 98.9 ± 6.8%.

**Q.** And the residual bioluminescent signal [5]?
**A.** Its residual bioluminescent signal is 102 ± 1.4%.

**Q.** And the residual bioluminescent signal [6]?
**A.** The residual bioluminescent signal was 90.9 ± 4.7%.

**Q.** And the residual bioluminescent signal (metal salt concentration 0.0114 mM, glutathione 0 mM)?
**A.** Its residual bioluminescent signal is 15.6 ± 8%.

**Q.** And the residual bioluminescent signal (metal salt concentration 0.0114 mM, glutathione 0.2 mM)?
**A.** The residual bioluminescent signal was 106 ± 1.6%.

**Q.** And the residual bioluminescent signal (metal salt concentration 0.0114 mM, glutathione 2 mM)?
**A.** Its residual bioluminescent signal is 85.33 ± 0.82%.

**Q.** What about the residual bioluminescent signal (metal salt concentration 0.05 mM, glutathione 0 mM) of the same compound?
**A.** Its residual bioluminescent signal is 2.78 ± 0.95%.

**Q.** What about the residual bioluminescent signal (metal salt concentration 0.05 mM, glutathione 0.2 mM) of the same compound?
**A.** The residual bioluminescent signal was 107 ± 4.8%.

**Q.** What about the residual bioluminescent signal (metal salt concentration 0.05 mM, glutathione 2 mM) of the same compound?
**A.** Its residual bioluminescent signal is 85.7 ± 1%.

**Q.** And the residual bioluminescent signal [1]?
**A.** Its residual bioluminescent signal is 3.17 ± 0.68%.

**Q.** What about the residual bioluminescent signal [2] of the same compound?
**A.** The residual bioluminescent signal was 15.2 ± 5.5%.

**Q.** What about the residual bioluminescent signal [3] of the same compound?
**A.** Its residual bioluminescent signal is 82.48 ± 0.71%.
